Screen size: about 13,000 compounds; about 3,200 (25%) showed an effect of 50% or more. The list shows a part of the results.
System: P. falciparum stage V gametocytes
Parameters: BacTiter-Glo ATP luminescence viability of purified stage V gametocytes in 384-well plates, per cent inhibition versus DMSO
Conditions: 48 h, 5 µM; inhibitor

| Compound | % Inhibition [%] |
| --- | --- |
| CCOC(=O)c1cc(C(=O)NCCCCN2CCC(c3ccc4c(c3OC)CCCC4)CC2)ccc1-c1ccc(C(F)(F)F)cc1 [TCMDC-138739] | 73.05 |
| CCCCOc1c(CCNCCCCNCCc2cc(OC)c3ccccc3c2OCCCC)cc(OC)c2ccccc12 [TCMDC-137848] | 124.7 |
| CCCc1cc(O)c2c3c(c(=O)oc2c1)CN(C)CC3 [TCMDC-124226] | -5.24 |
| CCn1c(O)c(N=NC(=S)N2CCCC2)c2ccccc21 [TCMDC-138077] | 9.29 |
| CN1CCN(CCCN(Cc2ccc(-c3ccc(CNCCc4ccccc4)cc3)cc2)C(=O)c2cccs2)CC1 [TCMDC-140752] | 86.87 |
| O=c1cc(NCCCNC(CNCCc2ccccc2)c2cc(Br)cc(Br)c2)[nH]c2ccccc12 (centres unmarked) [TCMDC-140370] | -71.22 |
| Cc1ccc(O)cc1Nc1ccnc2ccc(C(C)(C)C)cc12 [TCMDC-138885] | -11.57 |
| CCCC(CCC)n1ccc2c3c(N)nc(N)nc3ccc21 [TCMDC-137949] | 60.59 |
| COc1ccc(C(=O)Nc2nonc2-c2ccc(OC)c(OC)c2)cc1Cl [TCMDC-125400] | 30.18 |
| CSc1nnc2n(Cc3ccccc3)c(=O)c3c(n12)-c1ccccc1CC31CCCCC1 [TCMDC-125076] | -1.112 |
| CCCN1CCC2(CC1)NC(C(=O)NCCC(C)C)Cc1c2[nH]c2cc(Cl)ccc12 (centres unmarked) [TCMDC-141295] | -32.44 |
| O=C(/C=C/C=C/c1ccccc1)NC1CCC(CN2CCC(c3c[nH]c4ccccc34)CC2)CC1 (centres unmarked) [TCMDC-139708] | 100.6 |
| Cc1[nH]c(C)c(-c2cc3ccccc3o2)c(=O)c1Cl [TCMDC-135948] | 11.96 |
| CN(Cc1ccc(NC(=O)NC2CCN(C(=O)/C=C/c3ccc(Cl)c(Cl)c3)CC2)cc1)C1CCOCC1 [TCMDC-140523] | 15.53 |
| CCCCCCCCCN(CCC)C(=O)[C@@H]1OC(C(=O)OC(c2ccccc2)c2ccccc2)=C[C@H](NC(=O)OC(C)(C)C)[C@H]1NC(C)=O [TCMDC-132020] | -25.5 |
| CC(CN1CCN(C)CC1)C(=O)Nc1cccc(-c2ccc(-c3nc4ccccc4[nH]3)s2)c1 (stereo not drawn) [TCMDC-137142] | -55.57 |
| COCCSc1nc2scc(C)c2c(=O)n1Cc1cccc(OC)c1 [TCMDC-134420] | 25.73 |
| O=C(C=Cc1ccccc1O)N1CCC(CN2CCC(c3c[nH]c4ccccc34)CC2)CC1 [TCMDC-139912] | -49.08 |
| COc1ccc2ncc(F)c(CCN3CC[C@@H](CNCc4ccc5c(c4C)OCCO5)C3)c2n1 [TCMDC-136057] | 40.7 |
| Cc1cc2c(NC(=O)NC3CCN(CCc4ccccc4Cl)CC3)cccc2cn1 [TCMDC-141800] | -1.237 |
| Cc1cccc2[nH]c(-c3cccc(-c4ccc(CN5CCN(CCO)CC5)cc4)c3)nc12 [TCMDC-133026] | 5.684 |

| Compound | % Inhibition [%] |
| --- | --- |
| CCc1ccc(C2CCN(CCCCNC(=O)c3ccc(-c4ccc(Cl)cc4)cc3)CC2)c(O)c1 [TCMDC-138548] | 18.22 |
| COc1cccc(CNC(=O)NC2CCN(c3ccnc(Nc4ccc(F)cc4)n3)C2)c1 (centres unmarked) [TCMDC-133604] | -32.96 |
| CC(C)CCCC(C)(C)NC[C@@H](O)[C@H](Cc1ccccc1)NC(=O)c1cc(NC(C)C)cc(N2CCCCS2(=O)=O)c1 [TCMDC-135206] | 89.31 |
| CCc1cn2c3c(cc(C(=O)N[C@@H](Cc4ccccc4)[C@H](O)CNC4CCOCC4)cc13)N(C(C)C)S(=O)(=O)CC2 [TCMDC-135506] | 37.66 |
| Cc1nc2ccc3nc(NC(=O)c4ccno4)sc3c2s1 [TCMDC-124989] | -34.07 |
| Cc1ccc(Nc2nc(C)cc(NC3CC3)n2)cc1 [TCMDC-133469] | 5.355 |
| Cc1cc(NC(=O)c2coc3cc(F)c(N4CC(C)N(C)C(C)C4)cc23)cnc1-c1ccc(C#N)cc1 (centres unmarked) [TCMDC-141403] | -2.152 |
| CC1CCCN1Cc1ccc(-c2ccc3c(=O)cc(CCc4cccc(F)c4F)n(CC(=O)N(C)Cc4ccc(-c5ccc(C(F)(F)F)cc5)cc4)c3n2)cc1 (centres unmarked) [TCMDC-136564] | 30.5 |
| COc1cc(NC(=O)c2sc(-c3ccc(Cl)cc3)cc2NC(=O)N2CCCC2)ccc1OCCN1CCCC1 [TCMDC-135404] | 71.79 |
| CCOc1cc(CC)ccc1C1CCN(CCN2CCC(NC(=O)c3ccc(-c4ccc(C#N)cc4)cc3)CC2)CC1 [TCMDC-138829] | 12.51 |
| COc1ccc2nccc([C@@H](O)CN3CCC(NC(=O)C(=Cc4ccc(Cl)cc4Cl)c4ccc(-c5ccccc5)cc4)CC3)c2c1 [TCMDC-141109] | 17.05 |
| O=C(Nc1ccc(Br)cc1)c1cc(Br)ccc1NS(=O)(=O)c1ccc(C(F)(F)F)cc1 [TCMDC-139752] | 29.13 |
| CC(C)C[C@H](NC(=O)c1cc2ccccc2s1)C(=O)N[C@H]1CCN(Cc2ccc(OC3CCN(C)C3)c(Cl)c2)C1 (some centres unmarked) [TCMDC-140293] | 19.83 |
| O=C(Nc1cccc(-c2nn3ccccc3c2-c2ccnc(Nc3cccc(F)c3)n2)c1)C1CCCCC1 [TCMDC-135770] | -93.68 |
| Cn1cnc2c(Nc3ccncc3)nc(-c3ccc(OC(F)(F)F)cc3)nc21 [TCMDC-141276] | -18.84 |
| O=C(C=Cc1cccs1)N(CCCn1ccnc1)c1nc2ccc(F)cc2s1 [TCMDC-124928] | 96.26 |
| CCn1c(Cc2ccccc2)nnc1SCC(=O)N1c2ccccc2Sc2ccccc21 [TCMDC-124373] | -22.31 |
| Cc1oc(-c2ccccc2)nc1CCOc1ccc(C[C@H](Nc2ccccc2C(=O)c2ccccc2)C(=O)NCc2ccccn2)cc1 [TCMDC-138315] | -1.633 |
| CC(C)C[C@@H](/C=N/NC(N)=O)NC(=O)[C@H](CC(C)C)NC(=O)[C@H](CC(C)C)NC(=O)OCc1ccccc1 [TCMDC-139049] | -49.58 |
| C=CCn1cc(C2CCN(CCCCNC(=O)c3sc(-c4ccc(C(F)(F)F)cc4)nc3CO)CC2)c2cc(OC)ccc21 [TCMDC-138828] | 92.56 |

Source: article PMC4552634, “A New Set of Chemical Starting Points with Plasmodium falciparum Transmission-Blocking Potential for Antimalarial Drug Discovery” (PLoS ONE, 2015)
